Compounds without any hit were thinned out: in the full panel of roughly 83,000, 20% have a hit.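 Assay: single dose, 48 h. Readout: percent growth (0 = no net growth; negative = cell death). Active: <10.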 A number with no mark means an inactive call. Active and inactive are the calls of the source.
test system: ACHN renal; test: NCI-60 one-dose screen, 48 h (100 = growth as untreated, 0 = no growth, -100 = all killed); conditions: 10 µM

SMILES | growth
CCCCCCCNc1nc(C=O)ncc1-c1ccc(C(F)(F)F)cc1 | 104%
CCCCCCN1CCN(Cc2ccc(N(CC)CC)cc2)C(=O)C1=O | 52.4%
O=C(Nc1cccc(-n2cc(-c3ccncc3)c(-c3ccc(O)c(Cl)c3)n2)c1)Nc1ccc(Cl)c(Cl)c1 | 9.03% (active)
S=C1SCC(c2ccccc2)S1 (centres undefined) | 101%
COc1cccc(C(=O)Nc2ccc(CN3CCc4nc5cc(OC)c(OC)cc5cc43)cc2)c1 | 36.9%
COc1ccc(-c2nn(-c3cccc(NC(=O)c4cc(C(F)(F)F)cc(C(F)(F)F)c4)c3)cc2-c2ccncc2)cc1Cl | 66.2%
O=C(Nc1ccccc1)Nc1cccc(-n2cc(-c3ccncc3)c(-c3ccc(O)c(Cl)c3)n2)c1 | 43.1%
N#CCCN1C/C(=C/c2ccc(Cl)cc2)C(=O)/C(=C/c2ccc(Cl)cc2)C1 | -70.7% (active)
COc1ccc(-c2nn(-c3cccc(NC(=O)c4cccc(C(F)(F)F)c4)c3)cc2-c2ccncc2)cc1Cl | 36.8%
COc1ccc([N+](=O)[O-])c(C(=O)O)c1 | 105%
CN(C)CCN=c1nc2c(c(N)n1-c1ccccc1)c(=S)n(-c1ccccc1)c(=S)n2-c1ccccc1 | 28.3%
O=C(Nc1cccc(-n2cc(-c3ccncc3)c(-c3ccc(O)c(Cl)c3)n2)c1)c1cccc(C(F)(F)F)c1 | 29.6%
COc1cccc(NC(=O)c2sc3nc4c(cc3c2N)C(O)CCC4)c1 (centres undefined) | 42%
O=S(=O)(NCCCNc1nccc(-c2c(-c3ccc(F)cc3)nc3sccn23)n1)c1ccc2ccccc2c1 | 39%
COc1ccc(-c2nn(-c3cccc(NC(=O)Nc4cccc(C(F)(F)F)c4)c3)cc2-c2ccncc2)cc1Cl | 17.5%
COc1ccc(-c2nn(-c3cccc(NC(=O)c4ccc(Cl)c(Cl)c4)c3)cc2-c2ccncc2)cc1Cl | 78.8%
Cc1c(Cl)cccc1NC(=O)c1sc2nc3c(cc2c1N)C(=O)CCC3 | 39.4%
COc1cc(/C=C/C(=O)c2ccc(Cl)cc2)ccc1OS(=O)(=O)c1ccc(C)cc1 | 94.3%
O=C(N/N=C/c1cc2ccccc2c2ccccc12)c1cc(O)c(O)c(O)c1 | 47.2%
COc1ccc(-c2nn(-c3cccc(NC(=O)c4ccc(N5CCOCC5)c(C(F)(F)F)c4)c3)cc2-c2ccncc2)cc1Cl | 60.3%

SMILES | growth
COc1ccc(-c2cc(/C=C/C(=O)c3cc(OC)c(OC)c(OC)c3)[nH]n2)cc1OC | -61.9% (active)
CC1=C(N2CCOCC2)C(N2CCOCC2)=C(C)C(=O)C1=O | 101%
Cc1ccc(C)c(C(O)(c2cc(C)ccc2C)C2(O)CCCCC2)c1 | 89%
COc1ccc(-c2nn(-c3cccc(NC(=O)c4ccc5c(c4)OCCO5)c3)cc2-c2ccncc2)cc1Cl | 41.4%
Cc1ncc(-c2ccoc2)c(NC2CCCCCC2)n1 | 99.6%
O=S(=O)(NCCNc1nccc(-c2c(-c3ccc(F)cc3)nc3sccn23)n1)c1ccc2ccccc2c1 | 56.6%
COc1ccc2c(c1)nc(N)c1c3cccnc3cn21 | 37.8%
O=C(Nc1cccc(-n2cc(-c3ccncc3)c(-c3ccc(O)c(Cl)c3)n2)c1)c1ccc(Cl)c(Cl)c1 | 49%
CCN1CCCC1CNC(=O)c1ncc(-c2ccc(C(F)(F)F)cc2)c(NC2CCCCCC2)n1 (centres undefined) | 93.5%
Clc1ccc(-c2cn(-c3ccccc3)c(-c3ccccc3)n2)c(Cl)c1 | -100% (active)
CCCCCCCCCCCCCCCC(=O)OC1[C@@H](OC(=O)CCCCCCCCCCCCCCC)[C@@H](C(=O)N[C@@H](CCCCN)C(=O)OC)O[C@H]1n1cnc2c(=O)[nH]c(NC(=O)C(C)C)nc21 (some centres undefined) | 102%
O=c1oc2cc(OS(=O)(=O)c3ccccc3)ccc2c2c1CCCCC2 | 82.2%
O=C1Nc2ccccc2C1=NC1CCCCC1 | 97.9%
O=C(Nc1cccc(-n2cc(-c3ccncc3)c(-c3ccc(O)c(Cl)c3)n2)c1)c1ccc(N2CCOCC2)c(C(F)(F)F)c1 | 29.3%
O=C(Nc1ccc(OS(=O)(=O)c2ccccc2)cc1)C12CC3CC(CC(C3)C1)C2 | 78.5%
O=C(Nc1cccc(-n2cc(-c3ccncc3)c(-c3ccc(O)c(Cl)c3)n2)c1)c1cc(C(F)(F)F)cc(C(F)(F)F)c1 | 44.8%
CCCC#CCN(CC)CC | 106%
Cc1ccc(S(=O)(=O)OCCN(CCOS(=O)(=O)c2ccc(C)cc2)c2c[nH]c(=O)[nH]c2=O)cc1 | 99%
CCOC(=O)C(NC(=O)C(Cl)Cl)C(O)c1ccccc1 (centres undefined) | 107%

Reference: PubChem BioAssay (NCI)
